Results published in PubChem BioAssay.
Calls of active or inactive are those of the source. The rule behind the calls is not given here.

Test: inhibition of 3D7 malaria parasite growth – strain 3D7 (AID 2306);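 note: 0% = DMSO wells and 100% = chloroquine plus artemisinin control wells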
Details: P. falciparum 3D7 erythrocytic growth, LDH absorbance, 72 h; at 2 µM; stronger effect = higher value

Growth inhibition, active:
O=C(Nc1ccc(C(=O)Nc2cccc(C3=NCCN3)c2)cc1)Nc1ccc(C2=NCCN2)cc1 96%, Cc1cc(C(=O)NCc2ccc(-c3c(C)noc3C)cc2)n(-c2ccccc2)n1 92%, O=C1OC2(CN1CC1CCN(Cc3ccc(O)c(Cl)c3)CC1)c1ccccc1-c1ccccc12 97%, Cc1cc(O)c(CN(C)Cc2ccc3c(c2)OCCO3)cc1C(C)C 98%, O=C(Nc1ccc2c(c1)CCNCC2)c1ccc(-c2ccc(Cl)cc2)cc1 96%, COc1cc(Cc2cnc(N)nc2N)cc(CC(C)O)c1O (centres undefined) 93%, O=C(Nc1ccc(C(F)(F)F)cc1)N[C@H]1CCN(CCCCCNC(=O)[C@@H]2C[C@H]2c2ccc(Cl)c(Cl)c2)C1 96%, CN(C)CCNC(=O)c1ccc2c(c1)ncn2-c1cc(OCc2ccccc2C(F)(F)F)c(C(N)=O)s1 (tested in a mixture with another compound) 90%, CCCCCCOc1ccc(C(=O)N(Cc2ccccc2)c2c(-c3ccccc3)nc3cc(C)ccn23)cc1 95%, CN(C)CCn1c(N)c(-c2nc3ccccc3s2)c2nc(C#N)c(C#N)nc21 94%, Cc1nc(N)nc(N)c1CCCOc1cccc(Cl)c1 96%, CCCC(C)Nc1nc(C)cc(N[C@@H](CC(C)C)C(=O)NCc2cccc(F)c2)n1 (some centres undefined) 96%, Cc1ccc(NC(=O)c2ccc(N3CCN(c4ccncc4)CC3)cc2)cc1F 100%, CC(CCCCOCCc1ccccc1)NCC(O)c1cc(Cl)c(N)c(Cl)c1 (centres undefined) 96%
